Source: PubChem BioAssay (NCATS)
Results filed as inconclusive are left out. Unmarked numbers belong to inactive results. The source made the active and inactive calls. Calls come from the whole dose curve; as a rule, active = well fitted cell-killing curve with a large enough effect; inconclusive = small, poorly fitted or top-dose-only effect, or effect the other way; inactive = no such curve, though single readings can be large or run the other way.

Assay: Viability qHTS for spleen associated tyrosine kinase inhibitor (SYKi) naive MV4-11 cells (AID 1963823); note: nearly all actives have a fitted effect of over 40% in size
Conditions: MV4-11 AML viability, CellTiter-Glo luminescence, 72 h; series mostly up to 45 µM; viability (% of control): at the top concentration
Summary of the method: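 CellTiter-Glo luminescence, 10 min room-temperature incubation, gave viability. Cells: naive MV4-11 (500/well), treated 72 hr at 37 C, 5% CO2.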
Potency is the fitted concentration of half-maximal effect.

Structure (SMILES)	viability (% of control)	Potency
O=C1NC(c2cccc([N+](=O)[O-])c2)=CCN1c1ccccc1O	75.4% [at 17.3 µM]	–
CC(C)C(=O)OC[C@H]1O[C@@H](n2ccc(N)nc2=O)[C@](C)(F)[C@@H]1OC(=O)C(C)C	67.7%	–
C=C1C(O)CC2C(C(=O)O)=COC(O[C@@H]3O[C@H](COC(=O)/C=C/c4ccc(O)cc4)[C@@H](O)[C@H](O)[C@H]3O)C12 (some centres undefined)	91.5% [at 17.3 µM]	–
C=CC(=O)N1CCN(C(=O)CNc2cc(-c3ccccc3Cl)c(Cl)cc2OC)CC1	–	10.3 µM (active)
CC(=O)NC(Cc1ccccc1)C(=O)NC(C(=O)O)C(C)C (centres undefined)	54.3%	–
C=C1CN(Cc2ccc(C(=O)Nc3ccccc3N)cc2)C(=O)c2ccccc21	–	0.651 µM (active)
CC(C)CC(c1c(O)c(C=O)c(O)c(C=O)c1O)C1CCC(C)(O)C2CC(C(C)(C)O)CCC12C (centres undefined)	72.3% [at 17.3 µM]	–
C/C(=C/CO)CC[C@H]1[C@]2(C)C[C@H](O)CC(C)(C)[C@H]2CC[C@]1(C)O	81.9%	–
CC1CCC/C=C/C(=O)c2c(O)cc(O)cc2CC(=O)O1 (centres undefined)	–	3.66 µM (active)
CC1(C=O)CC[C@]2(C(=O)O[C@@H]3O[C@H](CO)[C@@H](O)[C@H](O)[C@H]3O)CC[C@]3(C)C(=CCC4[C@@]5(C)C[C@H](O)[C@H](O[C@@H]6OC[C@@H](O)[C@H](O)[C@H]6O)[C@@](C)(CO)C5CC[C@]43C)C2C1 (some centres undefined)	95.5% [at 9.25 µM]	–
CC1=C(CCC(C)O[C@@H]2O[C@H](CO)[C@@H](O)[C@H](O)[C@H]2O)C(C)(C)CC(O)C1 (some centres undefined)	88.7%	–
C[C@H](O)[C@H](O)/C=C/c1cccc(O)c1CO	100%	–
CCC(=O)c1cc(-c2ccc(Cl)cc2)n(-c2ccc(S(N)(=O)=O)cc2)c1C	–	20.6 µM (active)
CC(=O)c1ccc2c(c1)C(O)C(C(C)(C)O)O2 (centres undefined)	79.4%	–
C=C[C@H]1C(O[C@@H]2O[C@H](CO)[C@@H](O)[C@H](O)[C@H]2O)OC=C2C(=O)N3CCc4c([nH]c5ccccc45)[C@H]3C[C@H]21 (some centres undefined)	74.3% [at 17.3 µM]	–
CCOc1ccc(CCNC(=O)c2cc3sc(Cl)cc3n2C)cc1OCC	77.6%	–
O=C(/C=C/c1ccc(O)c(O)c1)O[C@@H]1[C@@H](O)[C@H](OC2CCCCC2O)O[C@H](CO)[C@H]1O (some centres undefined)	86.9% [at 17.3 µM]	–
CC[C@H](C)[C@H](NC(=O)[C@H](Cc1ccc(O)cc1)NC(=O)[C@@H](N)C(C)C)C(=O)N[C@@H](Cc1cnc[nH]1)C(=O)N1CCC[C@H]1C(=O)N[C@@H](Cc1ccccc1)C(=O)O	98.9% [at 4.97 µM]	–
CC(=O)N[C@@H](CCCCN)C(=O)N(C)[C@@H](CC(C)C)C(=O)N[C@H](C(=O)N(C)[C@@H](Cc1ccccc1)C(=O)N[C@H](Cc1ccccc1)C(N)=O)C(C)C	93.5% [at 4.97 µM]	–
CC1(CCC(=O)O)C(=O)C=CC23CC4CC(OC4(C)C2O)C13 (centres undefined)	69.5%	–

Structure (SMILES)	viability (% of control)	Potency
CC(C)=CCC(O)/C(C)=C/CO[C@@H]1O[C@H](CO)[C@@H](O)[C@H](O)[C@H]1O (some centres undefined)	86.9%	–
CC(C)CC(=O)O[C@@H]1OC=C(CO[C@@H]2O[C@H](CO)[C@@H](O)[C@H](O)[C@H]2O)[C@H]2[C@@H]3O[C@H]3[C@@](O)(CO)[C@@H]12	88% [at 17.3 µM]	–
N#C/C(=C1/SC[C@@H](c2ccc(Cl)cc2Cl)S1)n1ccnc1	–	11.9 µM (active)
COc1c(Nc2ncc(Cl)c(N[C@H]3[C@@H](C(N)=O)[C@@H]4C=C[C@H]3C4)n2)ccc2c1CC[C@@H](N1CCOCC1)CC2	–	0.231 µM (active)
NC(=O)[C@H](Cc1ccccc1)NC(=O)[C@H](CCCN=C(N)N)NC(=O)C12CC3CC(CC(C3)C1)C2	88.8% [at 9.25 µM]	–
Cc1ccc2c(c1)C=Cc1cc(C)ccc1C2c1cn(Cc2ccc(C(=O)Nc3nn[nH]n3)o2)c(=O)[nH]c1=S	85.5%	–
C=C1C(O)C(O)C2(CC3C(C)=CCC4C(C)(C(=O)O)CCCC34C)OC2C1O (centres undefined)	75.3%	–
CC1=CC(=O)CC(C)(CO)C1(O)/C=C/C(C)O[C@@H]1O[C@H](CO)[C@@H](O)[C@H](O)[C@H]1O (some centres undefined)	96.5% [at 17.3 µM]	–
CC1(C)CC[C@]2(C(=O)O[C@@H]3O[C@H](CO)[C@@H](O)[C@H](O)[C@H]3O)CC[C@]3(C)C(=CCC4[C@@]5(C)C[C@H](O)[C@H](O[C@@H]6OC[C@@H](O)[C@H](O)[C@H]6O)[C@@](C)(CO)C5CC[C@]43C)C2C1 (some centres undefined)	96.5% [at 9.25 µM]	–
O=C(OCc1ccccc1O[C@@H]1O[C@H](CO)[C@@H](O)[C@H](O)[C@H]1O)C1(O)C=CCCC1O (some centres undefined)	88.9% [at 17.3 µM]	–
CC/C=C\CCO[C@@H]1O[C@H](CO)[C@@H](O)[C@H](O)[C@H]1O	86.8%	–
CCOC(=O)[C@H](CCc1ccccc1)N[C@@H](C)C(=O)N1C2CCCCC2C[C@H]1C(=O)O (some centres undefined)	–	16.4 µM (active)
COc1cc(C2Oc3c(OC)cc(/C=C/C(=O)OC4CC(O)(C(=O)O)CC(O)C4O)cc3C2CO)ccc1O (centres undefined)	91% [at 17.3 µM]	–
CCN(Cc1cccnc1)C(=O)CN(c1ccc(OC)nc1)S(=O)(=O)c1ccccc1C	79.1%	–
CC1(C)C2CCC1(C)C(OC(=O)C(O)(CC(=O)O)CC(=O)O)C2 (centres undefined)	85.8%	–
CS(=O)(=O)NCC1CCC(Nc2nc3c(s2)CCSc2ccccc2-3)CC1 (centres undefined)	–	2.31 µM (active)
CC1(C)CC[C@]2(C(=O)O[C@@H]3O[C@H](CO[C@@H]4O[C@H](CO)[C@@H](O)[C@H](O)[C@H]4O[C@@H]4O[C@H](CO)[C@H](O)[C@H](O)[C@H]4O)[C@@H](O)[C@H](O[C@@H]4O[C@H](CO)[C@@H](O)[C@H](O)[C@H]4O)[C@H]3O)CC[C@]3(C)C(=CCC4[C@@]5(C)CC[C@H](O[C@@H]6OC[C@@H](O)[C@H](O)[C@H]6O)[C@@](C)(C(=O)O)C5CC[C@]43C)[C@@H]2C1 (some centres undefined)	76.7% [at 9.25 µM]	–
CC/C=C\[C@H](O)[C@H](O)C1=C(C)C(=O)[C@]2(O1)C(=O)N[C@@](O)(C(=O)c1ccccc1)[C@@H]2O	73.7% [at 17.3 µM]	–
C[C@@]1(C(=O)O)CCC[C@@]2(C)C3=CC[C@H]4C[C@@]3(CC[C@H]12)CC4(O)CO (some centres undefined)	68.6%	–
